The source of these data is ChEMBL document CHEMBL4513216, “Probing the Open Global Health Chemical Diversity Library for Multistage-Active Starting Points for Next-Generation Antimalarials” (ACS Infect Dis, 2020).

Molecules are shown by their SMILES. In all, about 69,000 compounds went through this assay and about 8,600 (12%) showed an effect of 50% or more. This excerpt belongs to a sample that is enriched for strong results.

The assay deals with Plasmodium berghei. The experiment in a line: Screen against P. berghei liver stage (PbLuc), transformed with Luciferase, at 10uM. The following applies: tested at 10 uM. It is filed as functional, HepG2.
On to `COc1cc(-c2ccc(F)c3c2OC(CN)C3)cc(OC)c1OC` (stereo not drawn), for which the INHIBITION is 31.9%.

Consider `CCCN(CCC)Cc1nnsc1Cl`, for which the INHIBITION was 10.8%.

For `N#Cc1cccc(C(=O)N2CC[C@H]3[C@H]2CCN3CC2CC2)c1`, the INHIBITION is listed as 12.4%.

For the compound `Cc1cccc(CN(Cc2nc3c(cnn3C)c(=O)[nH]2)C2CC2)c1`, the INHIBITION was found to be 23.7%.

Turning to `O[C@@H]1CN(Cc2ccc(F)cc2)CC[C@H]1NCc1ccccn1`, the INHIBITION was determined as 28.55%.

Turning to `O=C1NCCCC12CCN(Cc1ccc(-c3ccccc3)s1)C2` (stereo not drawn), the INHIBITION was 21.2%.

Regarding `Cc1ncc(CN2CCOC(c3ccc(-c4ccccc4F)cn3)C2)s1` (stereo not drawn), the INHIBITION is given as 95.3%.

Regarding `COc1cc(C)ccc1OCc1nc(C(=O)N2CCC(C)CC2)co1`, the INHIBITION is 5.33%.

On to `CN(C(=O)NCc1nccn1Cc1ccccc1)C1CC1`, for which the INHIBITION is recorded as 46.4%.

As for `CCCn1ncc(CN2CCCC(C(=O)c3ccc(Cl)cc3C)C2)c1C` (stereo not drawn), the INHIBITION stood at 73%.

Consider `Cc1ccc(NC2CCCN(CCCc3ccccc3)C2)nn1` (stereo not drawn), for which the INHIBITION is listed as 35.7%.

Turning to `COCC(C)N(C)C(=O)NC1CCN(c2ncccn2)CC1` (stereo not drawn), the INHIBITION came out at 52.2%.

As for `O=C1CCCN1Cc1noc(-c2ccc(Cl)cc2)n1`, the INHIBITION is reported as -66%.

Consider `COCc1nc(NC(C)Cc2cc(C)n[nH]2)c2cnn(C)c2n1` (stereo not drawn), for which the INHIBITION is recorded as 25.4%.

Take `CCc1ccc(C(=O)N2CCN(CCO)CC2)o1`: the INHIBITION is given as -13.5%.

`COCC(C)N(C)C(=O)NC1CCN(S(C)(=O)=O)CC1` (stereo not drawn): the INHIBITION is 36.2%.

For `CC(=O)Nc1nc(-c2ccc(F)cc2)c[nH]1`, the INHIBITION was 63.6%.

For the compound `Cc1ccc(CNS(=O)(=O)CCCC#N)cc1F`, the INHIBITION came out at 58.1%.

Turning to `CCn1cc(NC(=O)NCC(C)O)cn1` (stereo not drawn), the INHIBITION is on record as 13.1%.

Consider `Cc1cc(C)cc(OCC(=O)N2CCCC2)c1`, for which the INHIBITION came out at -55.3%.

Take `CC(C)(NC(=O)Cc1ccccc1F)C(=O)O`: the INHIBITION was found to be -16%.

As for `Cn1ccnc1CN(CCO)Cc1ccc(C(F)(F)F)cc1`, the INHIBITION stood at 29.8%.

Regarding `COCc1nc2cc(NCc3ncc[nH]3)ccc2o1`, the INHIBITION worked out at -10.8%.

For the compound `O=C1CC(N(C(=O)c2ccc(F)c(F)c2)C2CC2)C(=O)N1` (stereo not drawn), the INHIBITION is 15.3%.

With `N#Cc1cnc(N2Cc3cnn(Cc4ccc(F)cc4)c3C2)nc1N`, the INHIBITION amounted to 61.2%.

Consider `O=C1NCc2ccccc2CC12CCCN(CCCc1ccccc1)C2` (stereo not drawn), for which the INHIBITION came out at 27.5%.

Turning to `O=C(c1cnc(O)cn1)N1CCC(CN2CCOCC2)CC1`, the INHIBITION is -30.3%.

Take `CC(C)[C@@H]1CN(Cc2c[nH]nc2-c2ccc(F)cc2)C[C@H]1NS(C)(=O)=O`: the INHIBITION is recorded as -5.22%.

As for `Cc1ccc(C2CSCCN2C(=O)c2ccncc2)cc1` (stereo not drawn), the INHIBITION came out at -2.39%.

For `COCCNC(=O)C1(Cc2ccccc2-c2ccncc2)CCOCC1`, the INHIBITION was 40%.

With `CC(C)CC(=O)Nc1ccc2c(c1)ncn2CC(=O)NCCN(C)C`, the INHIBITION is recorded as 32.4%.

As for `COCc1ccc(OC)c(CNC2CCCNC2=O)c1` (stereo not drawn), the INHIBITION was found to be -9.51%.

On to `O=C(c1ncccn1)N1C[C@H]2CCC[C@@]2(COCc2ccncc2)C1`, for which the INHIBITION is given as -15.8%.

Consider `CN1CCN(C2CCN(C(C(N)=O)c3ccccc3)CC2)C1=O` (stereo not drawn), for which the INHIBITION is 20.9%.

Take `N#Cc1ccc(S(=O)(=O)NC(=O)COc2ccc3c(c2)CCC3)cc1`: the INHIBITION is given as 29.25%.

As for `CS(=O)(=O)NCC1CCCN(C(=O)Nc2cccc3ccccc23)C1` (stereo not drawn), the INHIBITION amounted to -31.3%.

Turning to `Cc1cccc(CN2CCc3onc(CN(C)C)c3C2)n1`, the INHIBITION was found to be -14.2%.

Consider `CC(C)c1ccsc1C(=O)N1CCCN(Cc2cscn2)CC1`, for which the INHIBITION is 2.61%.

In the case of `CC(C)n1nc2c(cc1=O)CN(c1ncnc3ccsc13)CC2`, the INHIBITION is 86.8%.

Take `CCCNCc1cn(C)nc1-c1cccnc1`: the INHIBITION came to 2.74%.

Regarding `O=C(c1cccc(CNS(=O)(=O)c2ccc(F)cc2)c1)N1CCCC1`, the INHIBITION is 15.6%.

Consider `COC(=O)C(C)(C)NC(=O)C1CC(=O)N(CC2CC2)C1` (stereo not drawn), for which the INHIBITION was determined as 25.1%.

Take `O=C(Cc1ccc2c(c1)CCC2)NCCNc1ncccn1`: the INHIBITION was 45.9%.

`Cc1nc(CN(C)C2CCN(CCC(=O)N3CCOCC3)C2)no1` (stereo not drawn): the INHIBITION is reported as 51.1%.

Take `O=C(CN1CCOC(c2ccc(Cl)c(Cl)c2)C1)NCc1ccco1` (stereo not drawn): the INHIBITION was 21.5%.

Regarding `C1CC(CN2CCO[C@H]3[C@H](OCC4CC4)CC[C@@H]32)CCO1`, the INHIBITION was found to be 40.9%.

For `c1coc(CN2C[C@@H]3OCCN(CC4CCCO4)[C@@H]3C2)c1` (stereo partly drawn), the INHIBITION is recorded as 41.6%.

On to `CCN1CCN(C(=O)CCC2CCN(C(=O)CCSC)CC2)CC1`, for which the INHIBITION came to 33.5%.

As to `CN(CCCc1n[nH]c(N)c1C#N)C(=O)NC1CC1`, the INHIBITION stood at 23.6%.

Take `CCc1ccc2c(c1)C(CCNC(=O)c1sccc1C)C(=O)N2` (stereo not drawn): the INHIBITION is given as 61.9%.

For the compound `O=C(c1ccc(F)cc1)N1C[C@@H]2CCN(c3cccnc3)C[C@@H]2C1`, the INHIBITION was 43.9%.

Regarding `Cc1nc(N2CCN(S(C)(=O)=O)CC2)cc(-n2cnc(C)c2C)n1`, the INHIBITION is given as 23.9%.

On to `N#Cc1ccc(NC2CCN(c3ncccn3)CC2)cc1Cl`, for which the INHIBITION is 28.7%.
